From the supplement of paper PMC8728848
About 410 targets per protein were measured; listed, in parts, are those with the strongest signals and a random draw of the rest.

Experiments:
Experiment in all cases: glycan array binding signal (z-score within array); higher = stronger binding
Details in all cases: glycan notation: IUPAC condensed, linker removed; mutation: R186I
[1] = target: Neu5Ac(a2-6)Gal(b1-4)GlcNAc(b1-3)Gal(b1-4)GlcNAc(b1-3)Gal(b1-4)GlcNAc
Method in brief: (§1)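 From the Consortium for Functional Glycomics database, 3228 arrays were curated, keeping only those whose protein sequence was available. Binding is given as a within-array Z-score averaged across arrays sharing a protein sequence and across linkers. Negative Z-scores can be read as non-binding.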

[2] = target: Neu5Ac9Ac(a2-6)Gal(b1-4)GlcNAc
Method in brief: as §1

[3] = target: Neu5Gc(a2-3)Gal(b1-4)GlcNAc
Method in brief: as §1

[4] = target: Neu5Gc(a2-3)Gal(b1-4)[Fuc(a1-3)]GlcNAc
Method in brief: as §1

B1: Gal 3 (Homo sapiens), P17931 (protein)
chain: MADNFSLHDALSGSGNPNPQGWPGAWGNQPAGAGGYPGASYPGAYPGQAPPGAYPGQAPPGAYHGAPGAYPGAPAPGVYPGPPSGPGAYPSSGQPSAPGAYPATGPYGAPAGPLIVPYNLPLPGGVVPRMLITILGTVKPNANILDFQRGNDVAFHFNPRFNENNRRVIVCNTKLDNNWGREEIQSVFPFESGKPFKIQVLVEPDHFKVAVNDAHLLQYNHRVKKLNEISKLGISGDIDLTSASYTMI
Q: What does the source list for B1?
A: glycan array binding signal (z-score) [1]: -0.107; glycan array binding signal (z-score) [2]: -0.185; glycan array binding signal (z-score) [3]: -0.157; glycan array binding signal (z-score) [4]: -0.165
